Results filed as inconclusive are left out. Entries that show only a call come without a potency. Activity calls are given as the source filed them. Calls come from the whole dose curve; as a rule, active = well fitted activation curve with a large enough effect; inconclusive = small, poorly fitted or top-dose-only effect; inactive = no such curve, though single readings can be large or run the other way.
Test: qHTS Assay for Identifying a Potential Treatment of Ataxia-Telangiectasia: Hit Validation;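 note: phospho-KAP1 level by AlphaLISA as a proxy for ATM-like kinase activity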
Conditions: Ataxia-telangiectasia cell-based hit validation qHTS, in ATM-null A-T patient fibroblasts; series mostly up to 76.9 µM
How it was run: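 KAP-1 phosphorylation was read by AlphaLISA as a measure of ATM-like activity in ATM-null F2112 fibroblasts. Compounds spanned up to 76.7 uM final, with 60 min exposure at 37C and a 6 hr detection incubation at 25C.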
With `CN1C[C@@H]2C(c3ccccc3)C3(c4ccccc4)CC2(C3)[C@H]1c1ccccc1` (some centres undefined) the Potency was 18.4 µM (active). For `CCCCN(c1nc2ccccc2nc1Cl)S(=O)(=O)c1ccc(C)cc1`, the Potency was 26 µM (active). In the case of `Cc1nc(SCC(=O)Nc2cc(C(N)=O)cc(C(N)=O)c2)c2c(C)c(C)sc2n1`, the Potency is reported as “inactive”. For `N#CCN1C(=O)C(=O)N(Cc2cccc(Cl)c2)C1=O`, the Potency was “inactive”. With `O=C(C[n+]1cccc2ccccc21)c1ccc(NC(=O)c2ccccc2)cc1` the Potency was “inactive”. For `CC(C)C1CC(CCN)(c2ccccc2)CCO1` (centres undefined), the Potency was “inactive”. With `COc1ccccc1NC(=O)C1CCCN(S(=O)(=O)c2ccc(-n3cnnn3)cc2)C1` (centres undefined) the Potency was “inactive”. For `COc1ccc(N(CCC#N)C(=O)/C(C#N)=C\c2cccs2)cc1`, the Potency was “inactive”. With `CCn1c(N2CCN(CC(=O)c3c[nH]c4ccccc34)CC2)nc2c1c(=O)[nH]c(=O)n2C` the Potency was “inactive”. With `Cc1ccc(C)c(-n2c(SCC(=O)NC(C(=O)O)C(C)C)nnc2-c2cccc(Cl)c2)c1` (centres undefined) the Potency was 36.8 µM (active). In the case of `Cc1ccc(C(=O)Nc2sc3c(c2C(=O)O)CCCCC3)o1`, the Potency is reported as “inactive”. For `Cc1nc(Nc2ccc(Cl)cc2)c2oc3ccccc3c2n1`, the Potency was “inactive”. In the case of `CCN(CC)c1ccc2cc(-c3nc4ccccc4[nH]3)c(=O)oc2c1`, the Potency is reported as “inactive”. In the case of `CC(=O)c1sc2nc(C)c3c(c2c1N)CCCC3`, the Potency is reported as “inactive”. With `Cc1cc(C)c2c(Cn3ccnc3)cc(=O)oc2c1` the Potency was “inactive”. In the case of `CCOC(=O)Cn1c(-c2ccccc2)cc(SC)c(C#N)c1=O`, the Potency is reported as “inactive”. In the case of `COC(=O)c1ccncc1C(=O)Nc1ccc(Oc2ncc(C(F)(F)F)cc2Cl)cc1`, the Potency is reported as “inactive”. For `CN(Cc1ccccc1)C(=O)c1cccc(N2C(=O)C3CC=CCC3C2=O)c1` (centres undefined), the Potency was “inactive”. In the case of `O=C(CSc1nnc(CNC(=O)c2ccccc2)o1)NCCc1ccccc1`, the Potency is reported as “inactive”.

— PubChem BioAssay AID493192 (National Center for Advancing Translational Sciences (NCATS), 2011)
Potency is the fitted concentration of half-maximal effect.
